For 42 sequences, binding signal results are on record in PMC7819943, “Rice protein-binding microarrays: a tool to detect cis-acting elements near promoter regions in rice”.

In all, about 39,000 sequences were measured (“fluorescence intensity (a.u.)”: median about 4,300, highest 2% from about 39,000 on). Only a selection was taken, and the highest values are over-represented in it overall.

This test addresses T1, OsSMF1 (Oryza sativa, UniProt Q6ZLB0 1-436).
T1 sequence: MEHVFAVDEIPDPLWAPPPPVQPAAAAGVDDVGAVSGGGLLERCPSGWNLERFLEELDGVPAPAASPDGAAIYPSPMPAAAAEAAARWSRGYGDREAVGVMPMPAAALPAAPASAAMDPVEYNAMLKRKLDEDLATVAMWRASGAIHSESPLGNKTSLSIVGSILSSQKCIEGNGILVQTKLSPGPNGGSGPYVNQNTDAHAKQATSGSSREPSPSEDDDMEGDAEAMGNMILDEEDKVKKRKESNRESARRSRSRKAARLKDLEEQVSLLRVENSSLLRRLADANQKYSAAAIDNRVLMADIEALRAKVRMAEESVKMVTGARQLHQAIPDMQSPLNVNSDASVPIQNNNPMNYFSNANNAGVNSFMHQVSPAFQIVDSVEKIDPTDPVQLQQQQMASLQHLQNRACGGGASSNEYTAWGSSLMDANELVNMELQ
The experiment in a line: protein-binding microarray (RPBM); PBS, 2% BSA, 51.3 ng/ul salmon testes DNA, 50 uM zinc acetate, 200 nM TF, 25 C, 1 h; high values mean tight binding. The conditions noted are these: protein: recombinant; tags: N-terminal polyhistidine and DsRed monomer fusion (pET32a); chain copies: 2; label: CyDye5-dUTP incorporated in the synthesized complementary strand; 3' TTTTT single-stranded linker to array surface; dsDNA, one strand shown. The procedure, abridged:
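The binding signal for each feature is its fluorescence intensity in arbitrary units. An Axon 4000B scanner was used to read a custom Agilent array that had been made double-stranded with Cy5-dUTP primer extension, blocked with 2% BSA, incubated at 25 °C for 1 h with 200 nM protein in PBS, 2% BSA, salmon testes DNA and 50 µM zinc acetate, and washed. The protein was an N-terminal polyhistidine–DsRed transcription factor fusion from E. coli BL21-CodonPlus, purified on Ni–NTA.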
For “GGGGTGAGGTGAGGTTACCACGTCGGCGACGGTGAGGAAGCGGAGTCACCTAGTGCAG”, the binding signal is 6110 fluorescence intensity (a.u.). Take “TCCCGCCAAATCACCGATCCGCGCCTCACGCCACGTCAACCGGAGTCACCTAGTGCAG”: the binding signal was 16000 fluorescence intensity (a.u.). “ATGCCACATAAACCCTACGTCAATGCCACGTGGGACAAAGCGGAGTCACCTAGTGCAG”: the binding signal is 22600 fluorescence intensity (a.u.). The result for “AGTTAATGGAGGAGCCACCGCCACGTAAGTGCCACGTAGGCGGAGTCACCTAGTGCAG” reads 56200 fluorescence intensity (a.u.); that for “CGGCGCCTAGACTGCGTATCGTAGCTGTCGAACGTGTCGTCGGAGTCACCTAGTGCAG”, 3640 fluorescence intensity (a.u.); that for “ATTGAAGCCTATTTATTGGTAATACGTAATCTAGATTTGACGGAGTCACCTAGTGCAG”, 3700 fluorescence intensity (a.u.). “ACAGGAATATCTCTTCGAGGGATTAAAATTCACTCCCACTCGGAGTCACCTAGTGCAG”: the binding signal was 50800 fluorescence intensity (a.u.). As to “CCGTTACATTGTTCCAATTTTAATTAAACTTCCAATTTTACGGAGTCACCTAGTGCAG”, the binding signal is 30600 fluorescence intensity (a.u.). The result for “CGAAAATGATCTGACACTTATTCGAAAGCAACGTCACAAGCGGAGTCACCTAGTGCAG” reads 4300 fluorescence intensity (a.u.); that for “ACATACATATATATATATATATATACATACATATATATATCGGAGTCACCTAGTGCAG”, 3740 fluorescence intensity (a.u.); that for “ACTATATATATACACTACGGTTGACAAAGACATCCCAACACGGAGTCACCTAGTGCAG”, 3240 fluorescence intensity (a.u.).

As for “AAAGGCCACGCCTTTGCCTCGTCAGTTATCTCTTCGTTTCCGGAGTCACCTAGTGCAG”, the binding signal was 5220 fluorescence intensity (a.u.).

For “CCGCTCGTCGATTAGCCGGCCACGCCTCCCGCTCGTGAAGCGGAGTCACCTAGTGCAG”, the binding signal is 3680 fluorescence intensity (a.u.). As for “ATGTTTGAGCATGCAGCAAAGACAGATCTAACACTCAAGCCGGAGTCACCTAGTGCAG”, the figure is 3970 fluorescence intensity (a.u.); as for “GTTGCAGAGCAGCTCGCGCCGCGCGCGTACACTCGCTTTGCGGAGTCACCTAGTGCAG”, 6780 fluorescence intensity (a.u.); as for “TTTTATTTCATTATATGATCCCATCAAATATAAATTAGCACGGAGTCACCTAGTGCAG”, 48500 fluorescence intensity (a.u.). For “TTCGCTAACGCCGCGCGTCACGTAGACACGTACTACTAGCCGGAGTCACCTAGTGCAG”, the binding signal is 49600 fluorescence intensity (a.u.).

In the case of “TCACGAACTGTGTACCGGATGCCACGTCACACAGTTGTCTCGGAGTCACCTAGTGCAG”, the binding signal is 41200 fluorescence intensity (a.u.).

In the case of “ATAGAGATCACAGTCACACACATATGGCCTGTGCATTTACCGGAGTCACCTAGTGCAG”, the binding signal was 3720 fluorescence intensity (a.u.).

As for “ACATCACCACCCACCTCACCCTGCCGCTCCCGAGCGCGATCGGAGTCACCTAGTGCAG”, the binding signal is 4000 fluorescence intensity (a.u.). Turning to “AATCGTGTCCATGGTCTCCACCTCACGGGAGATTCTCCGCCGGAGTCACCTAGTGCAG”, the binding signal is 3830 fluorescence intensity (a.u.). Take “AGACAAATAATTCCCTTTGCCATGCCTGTCAGTTAGGGAACGGAGTCACCTAGTGCAG”: the binding signal is 3500 fluorescence intensity (a.u.). Regarding “GATTGGTAGTATTTAGTTGTGTATAATGTATTATTAGGTTCGGAGTCACCTAGTGCAG”, the binding signal was 3720 fluorescence intensity (a.u.). The result for “TGCTTCTGATACTCACGTATATTTCATACACACGTGAATGCGGAGTCACCTAGTGCAG” reads 3210 fluorescence intensity (a.u.). The result for “CCATCTCCGACGAATGATGCTTTGACACTTAATGCTGCGTCGGAGTCACCTAGTGCAG” reads 3350 fluorescence intensity (a.u.); that for “GTGATTTATCCGAGCAGAGTGGCGGCGGCTTCGCCGAGTACGGAGTCACCTAGTGCAG”, 39600 fluorescence intensity (a.u.); that for “GGAGGAGTGGTCGCCGGGGATCATCGCGCGGCGTCACCGGCGGAGTCACCTAGTGCAG”, 3570 fluorescence intensity (a.u.).

In the case of “AGTTGACGTGGCATACTGACACGTGGGCCCCATGTGGGTTCGGAGTCACCTAGTGCAG”, the binding signal is 24900 fluorescence intensity (a.u.). In the case of “AAACGTAATCTAATAACAAAACAAATTACAGAACTGTAAACGGAGTCACCTAGTGCAG”, the binding signal is 11100 fluorescence intensity (a.u.). As for “ATCCACCGCTGAGTCCCAGACGAGCGAGGGCCAGATCATCCGGAGTCACCTAGTGCAG”, the figure is 3410 fluorescence intensity (a.u.); as for “TGTAGGTATAAGAGTGAGTTGGTGAATTATAGGGTAGACTCGGAGTCACCTAGTGCAG”, 7410 fluorescence intensity (a.u.); as for “TAGAAAGTGCCCAATTAGTATAGGTATAGATAGATAGACTCGGAGTCACCTAGTGCAG”, 51000 fluorescence intensity (a.u.). “GCATTATATTAGTAGGTCGTGTATTATATTAGTAGGTACTCGGAGTCACCTAGTGCAG”: the binding signal is 4260 fluorescence intensity (a.u.).

As to “ATTACATACTAATTACATATGTAAGTGAGGTGTAACTACTCGGAGTCACCTAGTGCAG”, the binding signal was 4160 fluorescence intensity (a.u.). Turning to “GTTATCGTCATTACGTCAATACGTGTTTTCGAAAATAATTCGGAGTCACCTAGTGCAG”, the binding signal was 4860 fluorescence intensity (a.u.).

Turning to “TGCAACCACCACCACCACGTCCCAAACTCGCACGTTTCTCCGGAGTCACCTAGTGCAG”, the binding signal is 4090 fluorescence intensity (a.u.). The result for “TCTGTAGTAGTCATCATCACCTAGGTGCCTACCCTTTTGACGGAGTCACCTAGTGCAG” reads 3280 fluorescence intensity (a.u.); that for “GGCTTAAGTCAAGCTAATTTTAGATATTTATTATTTTGTGCGGAGTCACCTAGTGCAG”, 3900 fluorescence intensity (a.u.); that for “CGCGAAAGGCGTGAAACCAGTGCACGCATCACCCATCTCGCGGAGTCACCTAGTGCAG”, 3400 fluorescence intensity (a.u.). As for “TTGGCTGGAGCATCGTCACTACTATTCGACACTAAGGTGTCGGAGTCACCTAGTGCAG”, the figure is 3240 fluorescence intensity (a.u.); as for “TCTACTGTGTGTGTGTGTGTGTGTGTTCACTACTGGATAGCGGAGTCACCTAGTGCAG”, 3160 fluorescence intensity (a.u.).

In the case of “TTTCCTTGGAGAATCCAGATCAGCTTCCTAATCACCCTCACGGAGTCACCTAGTGCAG”, the binding signal is 4040 fluorescence intensity (a.u.).
